Hits are enriched below; roughly 0.44% of the tested compounds scored in any of these assays.
Anesthetic bind – qHTS Assay for Identification of Novel General Anesthetics | Ferritin light chain (Equus caballus), P02791 | apoferritin/1-aminoanthracene competitive binding, fluorescence | Potency, µM (series often up to 77.5 µM), without a hit: at the top dose activity change, negative = displacement, usual class: inhibitors | hit rate 0.074% among 350,000; also: % is scaled to controls: 0 for no effect and ±100 for the full control effect; nearly all actives have a fitted effect of over 20% in size
Target sequence (P02791 2-175 limits assumed): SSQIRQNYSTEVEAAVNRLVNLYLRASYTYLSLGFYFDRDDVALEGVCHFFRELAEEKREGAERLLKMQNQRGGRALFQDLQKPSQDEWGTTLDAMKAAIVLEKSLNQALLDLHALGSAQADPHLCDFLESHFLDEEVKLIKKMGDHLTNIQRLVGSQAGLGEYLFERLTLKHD
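Read-out: endpoint 1-AMA fluorescence, excitation 380 nm and emission 535 nm, after compounds sit 10 min at room temperature with 10 uM horse-spleen apoferritin in 50% saturated 1-AMA/PBS. Values come from four-parameter Hill fits.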
TexasRed fluor – Total Fluorescence Counterscreen for Inhibitors of the Interaction of Thyroid Hormone Receptor and Steroid Receptor Coregulator 2. TRb/SRC2 Texas Red total fluorescence interference. Potency, µM (doses to about 106 µM), inactives show at the highest dose fluorescence change, negative = quenching. hit rate 0.29% among 280,000. AID 1479, 2009; active = well fitted curve in either direction with a large enough effect; inconclusive = small, poorly fitted or top-dose-only effect; also: % is scaled to controls: 0 for no effect and ±100 for the full control effect
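Flags fluorescent or light-absorbing compounds by total fluorescence, S + 2P, at 555 nm excitation and 632 nm emission. Mixture: 20 nM Texas Red SRC2 peptide, 0.6 uM human TRb LBD, 1 uM T3, 5% DMSO; compound exposure 5 h at ambient temperature.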
RGS12 GoLoco inh – qHTS Assay for Inhibitors of RGS12 GoLoco Motif Activity (Red Fluorophore). Guanine nucleotide-binding protein G(i) subunit alpha-1 (Homo sapiens), P63096. Gai1:RGS12 GoLoco peptide FP, rhodamine, 10 min. Potency, µM (doses to about 61.6 µM), for inactives: at the highest dose activity, negative = inhibition, actives largely listed as inhibitors. hit rate 0.44% among 230,000; active = well fitted inhibition curve with a large enough effect, not every such curve was filed as active; inactive = no such curve, though single readings can be large or run the other way; also: % is scaled to controls: 0 for no effect and ±100 for the full control effect; nearly all actives have a fitted effect of over 30% in size
Target sequence (P63096 whole entry, looked up): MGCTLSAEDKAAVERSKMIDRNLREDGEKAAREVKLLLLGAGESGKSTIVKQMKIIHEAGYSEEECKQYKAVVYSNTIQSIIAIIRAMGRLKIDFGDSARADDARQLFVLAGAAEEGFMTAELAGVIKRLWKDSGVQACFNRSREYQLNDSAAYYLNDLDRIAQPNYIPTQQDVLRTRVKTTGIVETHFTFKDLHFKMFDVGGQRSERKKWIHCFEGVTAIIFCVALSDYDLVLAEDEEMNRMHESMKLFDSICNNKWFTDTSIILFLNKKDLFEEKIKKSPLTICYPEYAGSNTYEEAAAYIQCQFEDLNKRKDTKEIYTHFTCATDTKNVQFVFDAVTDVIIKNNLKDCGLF
ERG Ets-DNA blk – qHTS for Small Molecule Inhibitors of the ERG Ets/DNA interaction; Transcriptional regulator ERG (Homo sapiens), P11308; fluorescence polarization, His-ERG Ets domain / labelled DNA; Potency, µM (highest dose often 76.9 µM), for inactives: at the highest dose FP activity, negative = inhibition, actives largely listed as inhibitors; hit rate 0.028% among 370,000; AID 624246, 2012; active = well fitted inhibition curve with a large enough effect in the polarisation, with a control signal flat; inconclusive = small, poorly fitted or top-dose-only effect, or effect the other way, or a change in a side signal; inactive = no such curve, though single readings can be large or run the other way; the % refers to the polarisation;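 also: polarization taken with two DNA probes labelled with fluorescein and Texas red; % of control where 0% means no effect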
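His-tagged ERG Ets domain (1 uM in the protein solution; 300mM KCl, 50mM Tris-HCl, 1mM EDTA, 1mM DTT, pH 7.5) received compound, then a probe mix of 5 nM fluorescein-DNA and 100nM Texas-615-DNA. Fluorescence polarization was read for both dyes.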
TRb-SRC2 inh – qHTS for Inhibitors of the Interaction of Thyroid Hormone Receptor and Steroid Receptor Coregulator 2 | Thyroid hormone receptor beta (Homo sapiens), P10828 | TRbeta-SRC2 peptide binding, fluorescence polarization; receptor liganded with 1 µM T3 | Potency, µM (series often up to 106 µM), for the others: at the highest dose activity change, negative = inhibition, usual class: inhibitors | hit rate 0.065% among 280,000 | AID 1469, 2008;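 also: plate controls were bound peptide for no effect and peptide without receptor for full effect; nearly all actives have a fitted effect of over 50% in size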
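Read-out is fluorescence polarization (555 nm excitation, 632 nm emission) of a Texas Red SRC2 coactivator peptide; loss of signal reflects blocked binding to human TRb ligand-binding domain in the presence of 1 uM T3.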
Numbers without * were called inactive; i = inactive; ? = inconclusive; · = no result given; ! = a repeat was not active; [ ] = dose if it differs, or a comment. Unless noted, calls follow the shape of the dose curve; as a rule, active = well fitted curve in the direction sought with a large enough effect; inconclusive = small, poorly fitted or top-dose-only effect, or another doubt; inactive = no such curve, though single readings can be large; an effect the other way counts as inactive or inconclusive. Potency is read from the fitted curve at half-maximal effect.

SMILES	Anesthetic bind	TexasRed fluor	RGS12 GoLoco inh	ERG Ets-DNA blk	TRb-SRC2 inh
CCSC(=O)N(CC(C)C)CC(C)C	·	-5%[201 µM]	·	·	3%[201 µM]
O=C(Nc1nc(-c2ccco2)c(-c2ccco2)s1)C1CC(=O)N(c2ccc3c(c2)OCCO3)C1 (centres undefined)	-6%	25µM*[quencher]	17%	-8%	27%
CCC1CCCCN1CCCNC(=O)c1c(O)nc2c(C)cccn2c1=O (centres undefined)	-12%	-30%	·	14%	0%
O=C(COC(=O)c1ccccc1NS(=O)(=O)c1cccs1)NC1CCCCC1	-13%	112µM*[quencher]	-11%	-5%	-18%[53 µM]
O=C(Nc1nnc(S(=O)(=O)N2CCCCCC2)s1)c1ccccc1Br	-19%	-2%	·	-8%	-9%
COc1ccc(C2C(C(=O)c3cccs3)=C(O)C(=O)N2c2nncs2)cc1 (centres undefined)	-17%	1%	1.8µM*	3%	1%
CCCCCc1ccc(OCCOCCn2c[n+](C)c3ccccc32)c(CCCCC)c1	?	0%	10%	-4%	3%
CCNc1ccccc(-c2ccc3ccccc3n2)c1=O	2%	-3%	-4%	-3%	-1%
Cc1[nH]n(-c2ccccc2)c(=S)c1C=Nc1ccc([N+](=O)[O-])cc1	?	1%	13µM*	-9%	-2%
CC[n+]1c(C)cc2c(sc3ccccc32)c1C	4%	0%	4.5µM*	-2%	6%
CCN(CCCCO)c1nc(C)nc2c1c(C)c(C)n2-c1c(C)cc(C)cc1C	-4%	-1%	·	·	0%
COc1ccc(CNc2nc(-c3ccco3)nn2C(=O)CC(C)C)cc1	10%	79µM*[quencher]	·	0%	-13%
Cc1cccc(OCc2ccc(-c3nc(C#N)c(N4CCN(c5ccccc5)CC4)o3)o2)c1	49%	6310µM*[quencher]	·	1%	-21%
CCOC(=O)c1ccccc1C	·	-4%[201 µM]	·	·	7%[201 µM]
Cc1noc(C)c1-c1ccc2ncnc(NC3CCCc4ccccc43)c2c1 (centres undefined)	-9%	0%	·	·	-5%
COc1ccc(OC)c(N=c2oc3cc(O)ccc3cc2C(N)=O)c1	119%	-23%	18µM*	-2%	12%
CC(C)(C)c1ccc(C(=O)NCC(c2cccnc2)N2CCc3ccccc3C2)cc1 (centres undefined)	-9%	11µM*[quencher]	·	12%	2%
Cc1c2cccn2cc[n+]1C	70%	-3%	8.9µM*	-1%	1%
CCCCCCCCC[n+]1cccc2c3ccccc3ccc21	6%	-1%	-6%	4%	-8%
COc1cccc(CNCCO)c1OCc1ccc(Cl)cc1	-7%	0%	7%	-2%	2%
Nc1ncc(N=Nc2cc(C(=O)O)ccc2Cl)s1	3%	71µM*[quencher]	-2%	-3%	19%
OC1CCC(C2CCCCC2)CC1 (centres undefined)	·	-10%[201 µM]	·	·	-1%[201 µM]
Cc1ccc(NC(=O)CN2C(=O)c3cccnc3Oc3ccc(Cl)cc32)cc1	?	18µM*[quencher]	·	0%	-15%
CC(C)(C)OC(=O)NS(=O)(=O)NCc1ccco1	2%	-2%	·	·	6%
CC(=O)/C(=N\Nc1ccc(Cl)cc1)Sc1nnc(-c2ccccc2)n1-c1ccccc1	-12%	2%	10%	1%	-8%
CCCCC(CC)C(=O)OCCOCCOCCOC(=O)C(CC)CCCC (centres undefined)	·	-3%[201 µM]	·	·	1%[201 µM]
c1ccc2c(c1)ccc1c3ccccc3ccc21	·	1%[201 µM]	·	·	5%[201 µM]
NC(=O)C1CCCN1C(=O)C(Cc1cnc[nH]1)NC(=O)C1CCC(=O)N1 (centres undefined)	2%	2%	·	·	3%
C#CC(C)OC(=O)Nc1cccc(Cl)c1 (centres undefined)	-20%	-2%	·	·	0%
